From PubChem
Shown are actives, neighbours in structure and some others; about 3% of the full set was active somewhere.
hERG WT inh: KCNH2 (human, wildtype) channel inhibition. Q12809. U2OS, BacMam KCNH2, thallium flux FluxOr; stronger effect = lower value. activity change, % at 1.84 µM. actives 0.37% (n = 340,000). AID 720551;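 active = maximum activity change below -70%; inconclusive = maximum activity change between -70% and -50%; inactive = maximum activity change above -50%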; note: % is set by controls: 0 for no effect and ±100 for the full control effect
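U2OS cells transduced with wild-type KCNH2 virus are loaded with FluxOr dye for 45 min, and thallium flux is measured in kinetic reads before and after stimulation buffer. Rate constants are normalized to DMSO controls.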
BCR signal inh: inhibitors of chronic active B-cell receptor signaling. ABC-DLBCL IkBa-CBG/CBR reporter, luminescence ratio, 4 h. AID 493014. actives 0.05% (n = 340,000). Potency, µM (highest dose often 46.1 µM), without a hit: at the highest dose activity change, negative = inhibition, hits mostly inhibitors; active = well fitted inhibition curve with a large enough effect in the signal ratio, with a control signal flat, not every such curve was filed as active; inconclusive = small, poorly fitted or top-dose-only effect, or effect the other way, or a change in a side signal; the % refers to the signal ratio;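 note: potency is the fitted concentration of half-maximal effect; plate controls were basal doxycycline-induced cells for no effect and cells given 10 µM MG132 for full effect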
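TMD8 ABC-DLBCL cells carrying doxycycline-inducible green luciferase fused to IkappaBalpha plus unfused red luciferase were exposed to compounds (up to 46 uM) for 4 hrs at 37C. Activity came from the overlap-corrected green/red luminescence ratio.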
KCNH2 3.1 block: inhibitors of human KCNH2 3.1 potassium channel isoform; actives 0.95% (n = 340,000); U2OS KCNH2 3.1, thallium flux FluxOr; stronger effect = lower value; activity change, % (tested at about 1.8 µM);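 active = maximum activity change below -70%; inconclusive = maximum activity change from -70% to -50%; inactive = maximum activity change above -50%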;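 note: thallium influx rate constant from kinetic fluorescence after stimulation buffer; % is set by controls: 0 for no effect and ±100 for the full control effect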
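Thallium flux via FluxOr fluorescence (Red40 quencher, 45 min loading) in U2OS cells virally expressing the KCNH2 3.1 isoform (1.77 x 10^8 /mL virus, overnight at 37 C). Rate constants from 2-min kinetic reads post-stimulation, normalised to positive and negative controls.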
LDHA inh: blocks human lactate dehydrogenase A; P00338; purified LDHA, NADH/diaphorase-resazurin fluorescence; stronger effect = lower value; activity change, % (values are at about 110 or 230 µM); actives 0.15% (n = 480,000); AID 1347041; in the data active = activity change below about -30%; inconclusive = mostly about -25% to -30%;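 note: plate controls were DMSO wells for no effect and wells without enzyme for full effect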
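Enzyme activity of human lactate dehydrogenase 5 (2 nM; 0.06 mM NADH, 0.2 mM pyruvate, 5 min, RT) is measured via a resazurin/diaphorase fluorescence readout of residual NADH.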
ALOX12 inh: blocks human arachidonate 12S-lipoxygenase | P18054 | Potency, µM (highest dose often 108 µM), for inactives: top-dose activity change, negative = inhibition, most hits filed as inhibitors | purified 12hLO, xylenol orange hydroperoxide absorbance | actives 1.1% (n = 580,000); active = well fitted inhibition curve with a large enough effect; inconclusive = small, poorly fitted or top-dose-only effect, or another doubt; inactive = no such curve, though single readings can be large or run the other way; note: potency is the fitted concentration of half-maximal effect; % is set by controls: 0 for no effect and ±100 for the full control effect
Target sequence (P18054 whole entry, looked up): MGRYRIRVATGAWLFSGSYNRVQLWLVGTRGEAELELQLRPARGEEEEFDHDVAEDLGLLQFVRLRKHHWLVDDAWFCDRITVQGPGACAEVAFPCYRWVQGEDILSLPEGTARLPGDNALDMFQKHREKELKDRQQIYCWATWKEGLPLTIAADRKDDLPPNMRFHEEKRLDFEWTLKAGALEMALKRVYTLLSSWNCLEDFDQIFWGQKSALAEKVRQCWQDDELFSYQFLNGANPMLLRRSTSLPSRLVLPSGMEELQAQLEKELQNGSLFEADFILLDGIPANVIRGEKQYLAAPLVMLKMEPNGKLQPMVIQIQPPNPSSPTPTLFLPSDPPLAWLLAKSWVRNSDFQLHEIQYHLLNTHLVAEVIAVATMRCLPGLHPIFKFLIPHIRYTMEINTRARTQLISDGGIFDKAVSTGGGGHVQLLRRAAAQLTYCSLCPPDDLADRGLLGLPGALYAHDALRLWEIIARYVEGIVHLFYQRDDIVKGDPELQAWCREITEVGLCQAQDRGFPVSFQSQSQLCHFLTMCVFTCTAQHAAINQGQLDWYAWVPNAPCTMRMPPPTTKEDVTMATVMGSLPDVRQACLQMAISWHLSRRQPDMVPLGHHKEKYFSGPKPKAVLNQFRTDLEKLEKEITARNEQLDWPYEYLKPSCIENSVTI
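Hydroperoxide product was detected by ferrous iron/xylenol orange as the 573 to 405 nm absorbance ratio. Arachidonic acid at 40 uM (final) was turned over for 30 min at room temperature by 150 nM human 12hLO, pH 7.0 Hepes buffer, after 15 min compound preincubation.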
ClpP mod: qHTS Assay for Activators of ClpP. ATP-dependent Clp protease proteolytic subunit (Bacillus subtilis (strain 168)), P80244. purified B. subtilis ClpP, FRET peptide cleavage, 20 min. Potency, µM (highest dose often 57.5 µM), without a hit: top-dose activity change, negative = active. actives 1.9% (n = 340,000). AID 651965, 2013; active = well fitted falling curve with a large enough effect; inconclusive = small, poorly fitted or top-dose-only effect; inactive = no such curve, though single readings can be large or run the other way; note: potency is the fitted concentration of half-maximal effect; the source files actives as falling curves though it sought activators and does not explain the sign; nearly all actives have a fitted effect of over 65% in size
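Purified B. subtilis ClpP, 10 microg/mL final in Tris/HCl pH8 with KCl, BSA, glycerol and Tween-20, cleaved an Abz/nitrotyrosine-quenched decapeptide. Fluorescence (ex 320, em 430) was read at 0 and 20 min at room temperature. Delta was normalized to 5.8 microM ADEP and DMSO/no-enzyme controls.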
* marks the source's active call; other numbers are inactive results.

How did COC(=O)c1ccc(COC(=O)c2cc(-c3ccco3)nc3ccccc23)cc1 do in these assays?
LDHA inh: -2; ALOX12 inh: 7.1µM*

How did CCc1ccc(CNC(=O)c2cnc3sc(N4CCCCC4)nn3c2=O)cc1 do in these assays?
LDHA inh: -7; ALOX12 inh: -14%; ClpP mod: inconclusive

How did CCOc1cc(S(=O)(=O)NCc2ccccc2)c(OCC)cc1-n1cnnn1 do in these assays?
hERG WT inh: 8; KCNH2 3.1 block: -13; LDHA inh: -8; ALOX12 inh: 5%; ClpP mod: 32µM*

How did CCCCn1c(=O)[nH]c(=O)c2c1nc(CN1CCN(S(=O)(=O)c3ccc(C)cc3)CC1)n2C do in these assays?
LDHA inh: -9; ALOX12 inh: inconclusive

How did COc1ccc(CCn2c(N)c(C#N)c3nc4ccccc4nc32)cc1OC do in these assays?
hERG WT inh: 4; BCR signal inh: inconclusive; LDHA inh: 17; ALOX12 inh: 0%; ClpP mod: inconclusive

What do the screens show for `O=C(C[n+]1cccc(O)c1)Nc1ccc(Br)cc1`?
hERG WT inh: 4; BCR signal inh: -1%; KCNH2 3.1 block: 16; LDHA inh: -1; ALOX12 inh: -4%; ClpP mod: 28µM*

What do the screens show for `CCS(=O)(=O)N1CC2(CN(C(=O)Cc3ccccn3)[C@@H](CO)c3[nH]c4cc(OC)ccc4c32)C1`?
ALOX12 inh: -28%

Results for CN(Cc1ccc2ncccc2c1)C(=O)c1ccc(C2CCNC2)cc1 (centres undefined) ?
ALOX12 inh: 8%

How did COc1cccc(SCc2noc(C(=O)NCCCN3CCOCC3)c2C(=O)NCCCN2CCOCC2)c1 do in these assays?
hERG WT inh: 0; KCNH2 3.1 block: -98*; LDHA inh: -8; ALOX12 inh: -7%; ClpP mod: 1%

What do the screens show for `O=C(O)CCC(NC(=O)c1cncc(O)c1)C(=O)O` (centres undefined)?
hERG WT inh: 2; BCR signal inh: 1%; KCNH2 3.1 block: -7; LDHA inh: -1; ALOX12 inh: inconclusive; ClpP mod: 25µM*

What do the screens show for `CCN(CC)CCN1C(=O)c2ccccc2NC1c1ccc(N(C)C)cc1` (centres undefined)?
hERG WT inh: 9; BCR signal inh: inconclusive; KCNH2 3.1 block: -11; LDHA inh: 5; ALOX12 inh: -1%; ClpP mod: -10%

What do the screens show for `CC(=O)NCCNc1nc(NC(C)C)nc2cc(-c3ccccc3)sc12`?
LDHA inh: -4; ALOX12 inh: inconclusive; ClpP mod: -22%

Results for COc1ccc(-c2nc3ccccc3o2)cc1NC(=O)CC12CC3CC(CC(C3)C1)C2 ?
LDHA inh: 9; ALOX12 inh: 26%

How did COc1cccc(N2CC(C(=O)N3CCC4(CC3)CC(=O)c3ccccc3O4)CC2=O)c1 (centres undefined) do in these assays?
hERG WT inh: -3; BCR signal inh: -8%; KCNH2 3.1 block: -2; LDHA inh: -1; ALOX12 inh: 11%; ClpP mod: 28µM*

Results for Cc1c(C#N)c(O)[nH]c(=O)c1N=Nc1ccc(S(N)(=O)=O)cc1 ?
hERG WT inh: 3; BCR signal inh: 19%; KCNH2 3.1 block: 10; LDHA inh: 4; ALOX12 inh: 40µM*

What do the screens show for `O=C(COc1cccc(Cl)c1)Nc1ccc(-c2nc3ccccc3o2)cc1`?
LDHA inh: 5; ALOX12 inh: -59%

Results for CC(C(=O)NCC1CCN(Cc2ccc(F)cc2)CC1)C1CCOCC1 (centres undefined) ?
ALOX12 inh: 34%
